Usually inhibition stands for the relative decrease from the control value, in per cent.

About 1,000 (0.29%) of roughly 340,000 compounds were called active. A selection follows. Results with a measured potency or affinity are listed apart. Unmarked numbers belong to inactive results. Cut-off read from the data, not from the text of the source: inconclusive = inhibition above about 27% without an active follow-up result; inactive = below that.

A short description of this experiment: H1N1 influenza NS1A inhibitors, functional cell based assay (AID 504329). As to conditions: percent inhibition, at 12.5 µM, active compounds read high.
Consider `COc1ccc(/C=N/NC(=O)c2cc(C)oc2C)cc1OCc1ccccc1`, for which the inhibition is 9.7%.

`COc1ccc(/C=N/NC(=O)c2ccco2)cc1OCc1ccccc1`: the inhibition is 0.58%.

With `CC(C)CCNC(=O)NC(=O)COc1ncnc2sccc12`, the inhibition is -13.5%.

As for `O=C(CSc1nncs1)Nc1cc(S(=O)(=O)N2CCOCC2)ccc1N1CCCC1`, the inhibition is -2.14%.

Take `O=C(COc1ccccc1[N+](=O)[O-])N1CCN(C(=O)c2ccco2)CC1`: the inhibition was 8.66%.

`CCOc1ccc2c(c1)C(=NNC(=O)c1ccccn1)c1cc(OCC)ccc1-2`: the inhibition was 7.92%.

With `COc1ccc2c(c1)C(=NNC(=O)c1ccccn1)c1cc(OC)ccc1-2`, the inhibition was -2.18%.

Turning to `C/C(=N/NC(=O)c1cnccn1)c1ccncc1`, the inhibition was 2.49%.

Regarding `CCNC(=S)N1CCN(c2ccccn2)CC1`, the inhibition was -6.5%.

As for `C/C(=N\NC(=S)NC1CCCCC1)c1cccs1`, the inhibition was 7.94%.

In the case of `C/C(=N\NC(=S)NC1CCCCC1)c1ccccc1`, the inhibition is 11.5%.

Take `S=C(NC1CCCC1)N1CCN(c2ccccn2)CC1`: the inhibition is -9.04%.

Consider `C/C(=N\NC(=O)C1CC1)c1cccnc1`, for which the inhibition is -3.09%.

With `CC(=O)c1nccs1`, the inhibition was -23%.

`C/C(CC(=O)NC1CCCCCC1)=N\NC(=O)c1cnccn1`: the inhibition is 2.22%.

On to `COc1cc(SC)ccc1C(=O)Nc1ccc2c(c1)CCN2S(C)(=O)=O`, for which the inhibition is 0.73%.

On to `CC(=O)Nc1cc(C(=O)OCC(=O)c2ccc(C)cc2)ccc1C`, for which the inhibition is 2.61%.

`CCOc1ccc(-c2nc(S(=O)(=O)c3ccccc3)c(N3CCOCC3)o2)cc1`: the inhibition was 6.87%.

Take `CNC(=O)c1c(NC(=O)C2=COCCO2)sc2c1CCC(C)C2` (configuration not stated): the inhibition was -0.48%.

With `COc1ccc(CCN(Cc2ccccn2)C(=S)Nc2ccccc2F)cc1OC`, the inhibition was 2.66%.

In the case of `Cc1cccc(N2CCN(C(=O)CCn3c(=O)[nH]c4ccsc4c3=O)CC2C)c1` (configuration not stated), the inhibition is 14.2%.

Consider `CC(C)[C@H](NC(=O)OCc1ccccc1)C(=O)OCC(=O)Nc1ccc(N2CCOCC2)cc1`, for which the inhibition is -2.26%.

For `O=C(CSc1nnc(-c2ccccn2)o1)Nc1ccccc1`, the inhibition was -0.31%.

As for `O=C(CSc1ccc(C(F)(F)F)cn1)Nc1ccccc1`, the inhibition was -2.05%.

Turning to `O=C(CSc1ncccn1)Nc1ccccc1`, the inhibition was -12.3%.

As for `O=C(CSc1ccccn1)Nc1ccc(NC(=O)CSc2ccccn2)cc1`, the inhibition was 3.94%.

On to `O=C(N/N=C/C1CC2CCC1C2)c1ccc2c(c1)OCO2` (configuration not stated), for which the inhibition was 4.78%.

On to `Cc1ccccc1C(=O)c1cccn1CC(=O)NCCCc1ccccc1`, for which the inhibition was -0.87%.

As to `CCOC(=O)c1c(C)[nH]c(C(=O)OCc2ccc(F)cc2)c1C`, the inhibition was -5.78%.

As for `CCOC(=O)C1=C(c2ccccc2)NC(=O)NC1c1ccc(OCC#N)c(OC)c1` (configuration not stated), the inhibition was 1.47%.

Consider `CCOC(=O)C1=C(c2ccccc2)NC(=O)NC1c1ccc(OC)c(OC)c1` (configuration not stated), for which the inhibition is -15.2%.

Turning to `CCOC(=O)C1=C(COc2ccccc2)NC(=O)NC1c1ccc(Cl)cc1` (configuration not stated), the inhibition was 3.45%.

For the compound `CCOc1ccc(C2NC(=O)NC(C)=C2C(=O)OCc2ccccc2)cc1` (configuration not stated), the inhibition was -2.43%.

For the compound `CCOC(=O)[C@@H]1[C@H]2COc3cc(OC)ccc3[C@@H]2N2C(=O)N(c3cccc(C)c3)C(=O)[C@]12C`, the inhibition was 2.49%.

In the case of `COc1ccc(C2=CC(c3ccc(OC)c(OC)c3)c3c(c4ccccc4oc3=O)O2)cc1OC` (configuration not stated), the inhibition is 26.9%.

Consider `Cc1ccc(NC2(C(N)=O)CCCC2)cc1`, for which the inhibition was -3.06%.

Regarding `CCC1=C(C)C(N2CCOCC2)=NP(N2CCOCC2)(N2CCOCC2)=N1`, the inhibition was 3.31%.

As for `CCC(Sc1nc(C)cc(=O)[nH]1)C(=O)Nc1sc2c(c1C#N)CCCC2` (configuration not stated), the inhibition is -5.51%.

In the case of `Cc1cc([N+](=O)[O-])c(NCCCCCCO)c([N+](=O)[O-])c1`, the inhibition was 11%.

`CCCCCCNc1c([N+](=O)[O-])cc(C)cc1[N+](=O)[O-]`: the inhibition was 28.9%.

Consider `N#Cc1cc(NC2CCCC2)c([N+](=O)[O-])cc1C#N`, for which the inhibition was 12.5%.

Consider `Cc1cc(C(=O)NC2CCCCCCC2)ccc1[N+](=O)[O-]`, for which the inhibition is -15.4%.

`CCCn1c2ccccc2c2cnn(CC(=O)NCCCOC)c(=O)c21`: the inhibition is 0.78%.

For `CCN(CC(=O)Nc1c(F)cccc1F)C(=O)CNC(=O)c1ccco1`, the inhibition is -4.3%.

Regarding `CN1c2cccc3cccc(c23)N(C)C1(C)C`, the inhibition is 20.9%.

In the case of `CN1c2ccccc2N(C)C1(C)c1ccccc1`, the inhibition is 14.4%.

Turning to `CC(C(c1ccc2c(c1)OCO2)c1c(N)n(C)c(=O)n(C)c1=O)[N+](=O)[O-]` (configuration not stated), the inhibition is -16.4%.

Take `COc1ccc(NC(=O)CSc2nnc3ccc(-c4cccnc4)nn23)cc1OC`: the inhibition was -19.3%.

`COC(=O)c1ccc(C(=O)NC(=S)Nc2ccc3nc(SC)sc3c2)cc1`: the inhibition is -0.55%.

Consider `NS(=O)(=O)c1cccc(NC(=O)COC(=O)COc2ccc3ccccc3c2)c1`, for which the inhibition is -0.29%.

Take `O=C(N/N=C/c1cccs1)c1ccc2c(c1)OCO2`: the inhibition was 8.44%.

`CN(C)c1ccc2c(c1)OC(N)=C(C#N)C2c1cccc(F)c1` (configuration not stated): the inhibition was -65.2%.

Consider `CN(C)c1ccc(N=Nc2ccc(C(=O)O)cc2)cc1`, for which the inhibition was -2.64%.

As for `Nc1n[nH]c(N)c1N=Nc1cccc(F)c1`, the inhibition was 1.03%.

Turning to `CC(=O)c1ccc(N=Nc2ccc(N(C)C)cc2)cc1`, the inhibition is 13%.

For the compound `Cc1c(Cl)c(C(F)(F)F)nn1CC(=O)NN`, the inhibition is 3.69%.

On to `O=C(NCc1ccccn1)/C(=C/c1ccco1)NC(=O)c1ccccc1`, for which the inhibition was 1.38%.

With `CCOC(=O)N1CCN(C(=O)c2sc3nc(-c4ccc(F)cc4)cn3c2C)CC1`, the inhibition was -1.44%.

In the case of `O=C(Cc1ccccc1)Nn1c(-c2ccccc2F)nc2ccccc2c1=O`, the inhibition was -1.28%.

In the case of `CC1(O)CC2CC1C(C(=O)O)C2C(=O)O` (configuration not stated), the inhibition was -2.28%.

As to `CCn1cc([N+](=O)[O-])c(C(=O)N2CCCc3ccccc32)n1`, the inhibition was 4.06%.

As to `COc1ccc(F)cc1S(=O)(=O)n1cnc2ccccc21`, the inhibition was 2.94%.
